{
  "source": "PubChem BioAssay AID463190",
  "about": "(Sanford-Burnham Center for Chemical Genomics, 2010)",
  "note": "Where “and” joins values, the source holds several entries; their conditions need not be identical. Identical values can stand only once. Screen size: about 330,000 compounds; about 7,300 (2.2%) were called active. The sample holds actives, similar compounds and a random draw of the others, so the mix is not that of the screen. Values without a mark were called inactive.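 Rule for the calls: active = inhibition of at least 40%; inactive = the rest.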",
  "data": [
    {"assay": "growth inhibitors of tim10-1 mutant yeast, primary screen, luminescence, uHTS (AID 463190);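 note: mutant grown at 25 °C; 0% = DMSO wells with yeast and 100% = wells holding no yeast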", "conditions": "S. cerevisiae tim10-1 ts strain growth, BacTiter-Glo, 24 h; at 20 µM; active compounds read high", "values": [
      {"smiles": "CNC(=O)c1[nH]cnc1C(=O)N[C@@H](CC(C)C)C(=O)OCc1ccccc1", "inhibition": "18.1%"},
      {"smiles": "O=C(Nc1nnc(CCOCCOCCc2nnc(NC(=O)c3ccco3)s2)s1)c1ccco1", "inhibition": "-13%"},
      {"smiles": "CCCn1c(SCC(=O)Nc2ccc(C)c(S(=O)(=O)N3CCOCC3)c2)n[nH]c1=O", "inhibition": "11.7%"},
      {"smiles": "CC1=C(C(N)=O)C(c2ccc(F)cc2)n2nc(CCCO)nc2N1", "note": "(stereo not drawn)", "inhibition": "15.6%"},
      {"smiles": "c1ccc(-c2cnc(CN3CCN(c4ccccc4)CC3)o2)cc1", "inhibition": "2.4%"},
      {"smiles": "O=C(NCC(c1cccs1)N1CCOCC1)c1cc(Cl)ccc1[N+](=O)[O-]", "note": "(stereo not drawn)", "inhibition": "3.29%"},
      {"smiles": "COc1ccc(N2C(=O)CC(Sc3n[nH]c(-c4ccc(C)cc4)n3)C2=O)cc1", "note": "(stereo not drawn)", "inhibition": "54.7% (active)"},
      {"smiles": "Cc1ccc(OS(=O)(=O)c2ccc(-c3csc(C)n3)s2)c(C)c1", "inhibition": "10.6%"},
      {"smiles": "COc1ccc(CCNc2cc(C)nc3c(-c4ccc(Cl)cc4)c(C)nn23)cc1OC", "inhibition": "43.9% (active)"},
      {"smiles": "NNC(=O)c1oc2nc(-c3ccccc3)cc(-c3ccco3)c2c1N", "inhibition": "19.9%"},
      {"smiles": "OCc1nc(CO)n(Cc2ccccc2)n1", "inhibition": "4.38%"},
      {"smiles": "CCc1ccc(CN(C)C(C)C(=O)Nc2ccc(S(=O)(=O)N3CCCC3)cc2)cc1", "note": "(stereo not drawn)", "inhibition": "24.9%"},
      {"smiles": "Cc1cccc(Nc2ccccc2C(=O)NCc2ccco2)c1C", "inhibition": "29.9%"},
      {"smiles": "Cc1ccc(C(=O)NC23CC4CC(CC(C4)C2)C3)c(Cl)c1", "inhibition": "-11.9%"},
      {"smiles": "CCOc1ccccc1/C=c1\\sc2nc(-c3ccco3)nn2c1=O", "inhibition": "54.3% (active)"},
      {"smiles": "CC(=O)NC(CC(=O)Nc1cccc(S(=O)(=O)N2CCCC2)c1)c1ccccc1", "note": "(stereo not drawn)", "inhibition": "19.9%"},
      {"smiles": "O=C(O)Cc1csc(-c2cccc(Oc3ccccc3)c2)n1", "inhibition": "7.9% and -6.65%"},
      {"smiles": "O=C(/C=C/c1ccccc1)N/C(=C/c1ccccc1)C(=O)Nc1ccccc1O", "inhibition": "32.3%"},
      {"smiles": "S=c1[nH]nc(COc2ccccc2)n1-c1ccccc1", "inhibition": "21.4%"},
      {"smiles": "Cc1nc(SC(C)C)[nH]c(=O)c1Cc1ccccc1", "inhibition": "18.7%"},
      {"smiles": "COc1cc(C(=O)Nc2nccs2)cc(OC)c1OC", "inhibition": "43.9% (active)"},
      {"smiles": "COc1ccc(NC(=O)CNC(=O)Cc2ccccc2)cc1OC", "inhibition": "-6.35%"},
      {"smiles": "Cc1cccc([C@@H]2[C@@H]3C(=O)N(C)C(=O)[C@@H]3[C@@H]3C(=O)Nc4ccccc4C(=O)N23)c1", "inhibition": "5.99%"},
      {"smiles": "Brc1ccc(-c2noc(-c3ccccc3)n2)o1", "inhibition": "11.2%"},
      {"smiles": "CC(=O)c1ccc(Cc2ncc(C(F)(F)F)cc2Cl)s1", "inhibition": "3.28%"},
      {"smiles": "CCC1CCCCN1CCCNC(=O)c1cc2c(Cl)nc3ccccc3c2s1", "note": "(stereo not drawn)", "inhibition": "32.7%"},
      {"smiles": "COc1ccc(S(=O)(=O)N2CCCCC2)cc1NC(=O)COc1ccccc1", "inhibition": "7.99%"},
      {"smiles": "O=C1CSC2=NCN(c3ccccc3)CN12", "inhibition": "-4.56%"},
      {"smiles": "CCc1nc(C)cn1S(=O)(=O)c1cc(OC)c(C)cc1C", "inhibition": "14.4%"},
      {"smiles": "Cc1ccc(C(C)C)cc1OCC(=O)Nc1ccccc1N1CCCC1", "inhibition": "-15.9%"},
      {"smiles": "CCOC(=O)c1ccc(N=C2SC(C(=O)NC)CC(=O)N2CCc2ccccc2)cc1", "note": "(stereo not drawn)", "inhibition": "8.86%"},
      {"smiles": "Cn1cccc1C(=O)OCC(=O)NCCc1ccccc1", "inhibition": "-4.06%"},
      {"smiles": "CCCCCCC(=O)Nc1nc(C)c(-c2csc(Nc3cc(Cl)ccc3OC)n2)s1", "inhibition": "3.74%"},
      {"smiles": "COc1cccc(CNc2nc3nc4c(c(=O)n3[nH]2)CCC4)c1", "inhibition": "-3.51%"},
      {"smiles": "O=C(/C=C/c1ccccc1)c1ccccc1O", "inhibition": "48.7% (active)"},
      {"smiles": "Cc1ccc(C)c(N2CCN(C(=O)CCc3nc(-c4cccc(C(F)(F)F)c4)no3)CC2)c1", "inhibition": "17.8%"},
      {"smiles": "Cn1c(=O)c2c(nc(SCC(=O)Nc3ccccc3N3CCCCC3)n2C)n(C)c1=O", "inhibition": "-4.92%"},
      {"smiles": "COC(=O)CNC(=O)c1cc(-c2ccncc2)nc2ccccc12", "inhibition": "13.6%"},
      {"smiles": "CCCn1nnc2sc3c(c2c1=O)CCC(C)C3", "note": "(stereo not drawn)", "inhibition": "9.67%"},
      {"smiles": "COc1ccccc1C(=O)NCC(=O)NCCSc1ccc(Br)cc1", "inhibition": "12.5%"},
      {"smiles": "Cc1ccc(S(=O)(=O)NCCC(=O)NCc2ccc(Cl)cc2)cc1C", "inhibition": "8.85%"},
      {"smiles": "Cc1ccc(SC(C)C(=O)NCc2ccc(F)cc2)cc1", "note": "(stereo not drawn)", "inhibition": "9.06%"},
      {"smiles": "Cc1nnnn1/C(=C\\c1ccccc1)C(=O)OCC(=O)N1CC2(C)CC1CC(C)(C)C2", "note": "(stereo not drawn)", "inhibition": "56.1% (active)"},
      {"smiles": "CCOP(=O)(OCC)C(Nc1cccc(C)c1)c1ccc(F)cc1", "note": "(stereo not drawn)", "inhibition": "20.8%"},
      {"smiles": "CC(=O)c1cccc(NC(=O)C2COc3ccccc3O2)c1", "note": "(stereo not drawn)", "inhibition": "6.4%"},
      {"smiles": "O=C(Nc1cccc(F)c1)NC1CCCCCCC1", "inhibition": "45.3% (active)"},
      {"smiles": "CC1=C/C(=N\\OS(=O)(=O)c2ccccc2)C=CC1=O", "inhibition": "76.6% (active)"},
      {"smiles": "O=C1CSC(=S)N1c1ccc(O)cc1", "inhibition": "-38.8%"},
      {"smiles": "CC(C)(CCl)C(=O)Nc1ccc(Sc2ccc(F)cc2)cc1", "inhibition": "53.5% (active)"},
      {"smiles": "O=C1c2cccnc2C(Nc2ccc(S(=O)(=O)N3CCCCCC3)cc2)N1Cc1ccccc1", "note": "(stereo not drawn)", "inhibition": "34.2%"},
      {"smiles": "CCOC(=O)N1CCC(NC(=O)C(NS(=O)(=O)c2ccc3c(c2)CCN3C(=O)CC)C(C)C)CC1", "note": "(stereo not drawn)", "inhibition": "-1.74%"},
      {"smiles": "CNS(=O)(=O)c1cccc(C(=O)OCCCC(=O)c2ccccc2)c1", "inhibition": "3.9%"},
      {"smiles": "Cc1[nH]n(-c2ccccc2)c(=O)c1CCOC(=O)c1ccc(C(F)(F)F)cc1", "inhibition": "16.7%"},
      {"smiles": "Cc1ccc(NC(=O)COC(=O)CCc2nc3ccccc3n2-c2ccccc2)c(C)c1", "inhibition": "10.3%"},
      {"smiles": "O=C(COC(=O)c1ccncc1)c1ccccc1", "inhibition": "22.8%"},
      {"smiles": "COc1ccc(NC(=O)CCCNC(=O)Cn2cnc3sc4c(c3c2=O)CCCC4)cc1OC", "inhibition": "-24.1%"},
      {"smiles": "O=C(Nc1ccc(Br)cn1)c1ccc([N+](=O)[O-])cc1Cl", "inhibition": "7.02%"},
      {"smiles": "O=C(CSc1cccc2cccnc12)N/N=C/c1cccnc1", "inhibition": "51.7% (active)"},
      {"smiles": "O=C(COc1ccc(-n2cnnn2)cc1)Nc1ccccc1Cl", "inhibition": "-7.79%"},
      {"smiles": "CCc1cc(C(=O)Nc2nnc(C3CC3)s2)sc1C", "inhibition": "14.7%"},
      {"smiles": "C=CCNc1nc(N)c(C(=C(C#N)C#N)c2ccccc2)s1", "inhibition": "32%"},
      {"smiles": "Cc1cc(C)c(NC(=O)CN2C(=O)NC(Cc3ccccc3)C2=O)c(C)c1", "note": "(stereo not drawn)", "inhibition": "-9.44%"},
      {"smiles": "Cn1ccs/c1=N\\S(=O)(=O)c1ccc(C(C)(C)C)cc1", "inhibition": "26.8%"},
      {"smiles": "CC(C)C(=O)Nc1ccc2c3c(cccc13)CC2", "inhibition": "-15.9%"},
      {"smiles": "CCOc1ccc(C(C)=O)cc1CSc1nnc(-c2ccncc2)n1CCOC", "inhibition": "22.6%"},
      {"smiles": "O=C(CNC(=O)c1cccs1)N/N=C/c1cccc(Br)c1", "inhibition": "22%"},
      {"smiles": "O=C(NCc1ccco1)C1(c2ccc(Cl)cc2)CCCC1", "inhibition": "29.4%"},
      {"smiles": "COc1ccccc1C1SCCN1C(=O)c1ccc([N+](=O)[O-])cc1", "note": "(stereo not drawn)", "inhibition": "41.9% (active)"},
      {"smiles": "CC(=O)Nc1ccc(S(=O)(=O)N2CCC(C(=O)NC3CC3)CC2)cc1", "inhibition": "5.84%"},
      {"smiles": "COc1ccc(C(=O)Nc2sc(C)c(C)c2CN2CCOCC2)cc1", "inhibition": "34.2%"},
      {"smiles": "Cn1cnc(S(=O)(=O)Nc2ccc3c(c2)OCCO3)c1", "inhibition": "-19.7%"},
      {"smiles": "N/C(=N\\OC(=O)Cc1ccccc1[N+](=O)[O-])c1ccc(Br)cc1", "inhibition": "57% (active)"},
      {"smiles": "Cc1cccc(NC(=S)N2CCCC(c3nc4ccccc4[nH]3)C2)c1", "note": "(stereo not drawn)", "inhibition": "0.466%"},
      {"smiles": "O=C(Nc1cccc(O)c1)c1ccc(C(=O)c2ccccc2)o1", "inhibition": "6.57%"},
      {"smiles": "O=C(CCCN1C(=O)CCC1=O)Nc1ccc(Cl)c(C(F)(F)F)c1", "inhibition": "-0.021%"},
      {"smiles": "O=C(Nc1ccc(-n2cccn2)cc1)C1CCN(Cc2ccsc2)CC1", "inhibition": "-13.1%"},
      {"smiles": "O=c1c(-c2ccc3c(c2)OCCO3)c(C(F)(F)F)oc2cc(O)cc(O)c12", "inhibition": "44% (active)"},
      {"smiles": "COc1ccc(N2CCN(c3ccc([N+](=O)[O-])cc3Cl)CC2)cc1", "inhibition": "-1.93%"},
      {"smiles": "Cc1cccc(C2c3[nH]c4ccccc4c3CCN2C(=O)c2cc(-c3cccn3C)n[nH]2)n1", "note": "(stereo not drawn)", "inhibition": "44% (active)"},
      {"smiles": "CCOC(=O)CSc1nc2c(c(=O)n(Cc3ccccc3Cl)c(=O)n2C)n1C", "inhibition": "47.6% (active)"},
      {"smiles": "COc1ccc(OC)c(C2C3=C(N=c4s/c(=C\\c5cccc(O)c5)c(=O)n42)c2ccccc2CC3)c1", "note": "(stereo not drawn)", "inhibition": "22%"},
      {"smiles": "COC(=O)/C(C#N)=C/c1occc1C", "inhibition": "-13.8%"},
      {"smiles": "CC(C)c1nccn1S(=O)(=O)c1cc([N+](=O)[O-])ccc1Cl", "inhibition": "43.6% (active)"},
      {"smiles": "C=CCn1c(SCc2c(C)noc2C)nc2sc3c(c2c1=O)CCC(C)C3", "note": "(stereo not drawn)", "inhibition": "-4.33%"},
      {"smiles": "COc1ccccc1NC(=O)C1=C(C)Nc2nnnn2C1c1cccc(Br)c1", "note": "(stereo not drawn)", "inhibition": "42.4% (active)"},
      {"smiles": "O=C(N/N=C1\\CCSC1)c1cc(Cl)ccc1O", "inhibition": "-11.5%"},
      {"smiles": "CC1(C)CC(=O)C(C=NCCN2CCN(C(=S)Nc3cccc(Cl)c3)CC2)=C(O)C1", "inhibition": "6.34%"},
      {"smiles": "CCOc1ccc(C(c2c(C)[nH][nH]c2=O)c2c(C)[nH][nH]c2=O)cc1OCC", "inhibition": "45.9% (active)"},
      {"smiles": "COc1ccc(N2CCN(C(=O)/C(C#N)=C/c3ccccc3)CC2)cc1", "inhibition": "18.8%"},
      {"smiles": "Cc1cc(C)c(S(=O)(=O)c2ccccc2)c(OC(=O)c2c(F)cccc2Cl)n1", "inhibition": "42.6% (active)"},
      {"smiles": "Cc1onc(NC(=O)c2ccc([N+](=O)[O-])o2)c1Br", "inhibition": "42.4% (active)"},
      {"smiles": "Cc1csc(NC(=S)Nc2cccc(Cl)c2)n1", "inhibition": "29.1%"},
      {"smiles": "CCOc1ccc(NC(=O)CN(C)C(=O)Cn2c(=O)cnc3ccccc32)cc1OCC", "inhibition": "-8.6%"}
    ]}
  ]
}
